# Only some compounds are listed: those with a hit (about 7.3% of all), similar ones and a draw of the others.
# Rab9 prom act: Rab9 promoter activation; Huh7 Rab9 promoter-luciferase reporter, luminescence, 24 h; Potency, µM (titrated, usually from 9.22 µM), inactives show at the highest dose activation, negative = inhibition, hits mostly activators; 2.8% of 320,000 active; AID 485297; note: % of control where 0% means no effect; nearly all actives have a fitted effect of over 60% in size
#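 Huh7 cells stably carrying Rab9 promoter–luciferase reporter, plated 1500 cells/well, compound added after 2 h and incubated 24 h at 37 °C; luciferase luminescence then read after 10 min with detection reagent.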
# FLuc modulator: counter-screen for miR-21 project: firefly luciferase inhibitors or activators; purified FLuc, Km substrates, luminescence inhibition; 6.9% of 360,000 active; P08659; Potency, µM (top dose mostly 57.5 µM), without a hit: top-dose activity change, negative = inhibition, actives largely listed as inhibitors;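 note: plate controls were vehicle for no effect and reference inhibitor for full effect; nearly all actives have a fitted effect of over 55% in size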
# Target sequence (P08659 whole entry, looked up): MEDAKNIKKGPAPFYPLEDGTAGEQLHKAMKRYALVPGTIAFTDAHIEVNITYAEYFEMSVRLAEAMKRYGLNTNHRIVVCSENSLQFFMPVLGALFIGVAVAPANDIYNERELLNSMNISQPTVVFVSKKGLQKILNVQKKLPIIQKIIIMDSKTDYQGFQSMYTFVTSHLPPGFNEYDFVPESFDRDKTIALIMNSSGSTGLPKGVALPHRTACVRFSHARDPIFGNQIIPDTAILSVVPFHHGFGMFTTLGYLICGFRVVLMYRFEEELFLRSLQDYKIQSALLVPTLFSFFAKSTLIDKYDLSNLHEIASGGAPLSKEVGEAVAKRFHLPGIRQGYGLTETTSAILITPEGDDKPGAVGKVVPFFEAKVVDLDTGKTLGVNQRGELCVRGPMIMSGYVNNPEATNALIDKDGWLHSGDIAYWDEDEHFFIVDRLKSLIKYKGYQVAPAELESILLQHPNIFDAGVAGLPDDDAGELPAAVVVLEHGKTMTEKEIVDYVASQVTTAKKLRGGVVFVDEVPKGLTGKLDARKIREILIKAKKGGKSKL
#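 Biochemical qHTS of compounds, final roughly 60 µM downward over six points, against 10 nM purified firefly luciferase using Km concentrations of substrates (10 uM D-luciferin, 10 uM ATP) in Tris acetate pH 7.5 buffer; luminescence output.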
# Luc counter: blocks Kinase-Glo luciferase, a counter-screen artifact; Potency, µM (series often up to 38.3 µM), for the others: at the highest dose activity change, negative = inhibition, most hits filed as inhibitors; 0.28% of 200,000 active; Kinase-Glo luciferase, ATP luminescence, 8 min; Q27757; AID 1379; note: % is set by controls: 0 for no effect and ±100 for the full control effect; nearly all actives have a fitted effect of over 60% in size
#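 Recombinant Kinase-Glo luciferase, 10 uM ATP (linear range), luciferin; imidazole pH 7.2 / KCl / MgCl2 / Tween / BSA buffer; 8 min RT; luminescence.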
# ELG1 genotox: inducers of genotoxicity in HEK293T ELG1-luciferase cells; HEK293T ELG1-luciferase reporter, luminescence, 16 h; AID 504466; Potency, µM (highest dose often 46 µM), inactives show at the top dose activity change, positive = activation, most hits filed as activators; 1.3% of 330,000 active; note: % of control where 0% means no effect; nearly all actives have a fitted effect of over 60% in size
#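 Quantitative HTS format in 1536-well plates. HEK293T ELG1-luciferase reporter cells receive test compound and are incubated 16 hr at 37 °C, 5% CO2; ONE-Glo added, 30 min room temperature, then luminescence read.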
# SMN2 splice up: increases expression of the SMN2 splice variant. HEK293 SMN2-luciferase splicing reporter, luminescence, 30-36 h. Potency, µM (highest dose often 46.1 µM), for the others: at the highest dose activity change, positive = activation, usual class: activators. 2.8% of 210,000 active. AID 1458; note: % of control where 0% means no effect; nearly all actives have a fitted effect of over 55% in size
#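 HEK293 cells carry an SMN2 […]–luciferase reporter in which exon 7 inclusion puts luciferase in frame. Cells were plated 10-12 h before compound addition, then incubated 30-36 h at 37C. ONE-Glo luminescence was read; sodium butyrate at 4.5 mM final served as control.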
# NPC1 prom act: activators of NPC1 promoter. Huh7 NPC1 promoter luciferase reporter, 24 h. Potency, µM (series often up to 9.22 µM), for inactives: at the top dose activation, usual class: activators. 2.4% of 320,000 active. AID 485313; note: % of control where 0% means no effect; nearly all actives have a fitted effect of over 60% in size
#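 Stably transfected Huh7 (NPC1 promoter→luciferase), 1500 cells/well in Opti-MEM + 10% FBS, 2 h settle, then compound 24 h at 37 °C. Luminescence after 10 min with Amplite reagent.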
# * marks the source's active call; other numbers are inactive results; ? = inconclusive; / = not tested or not shown; [ ] = dose if it differs, or a comment. Calls come from the whole dose curve; as a rule, active = well fitted curve in the direction sought with a large enough effect; inconclusive = small, poorly fitted or top-dose-only effect, or another doubt; inactive = no such curve, though single readings can be large; an effect the other way counts as inactive or inconclusive. Potency is the fitted concentration of half-maximal effect.
SMILES,Rab9 prom act,FLuc modulator,Luc counter,ELG1 genotox,SMN2 splice up,NPC1 prom act
CCN(C(=O)CSc1nnnn1C)c1c(N)n(Cc2ccccc2)c(=O)[nH]c1=O,-10%,0%,0%,0%,-3%,-9%
Cc1ccc(NC(=O)N2CCc3ccccc32)cc1,0.63µM*,0.54µM*,?,?,1.3µM*,0.71µM*
O=C(CCN1C(=O)S/C(=C\c2ccc(F)cc2)C1=O)Nc1ccc(C(=O)O)c(O)c1,13%,2.1µM*,/,8%,/,?
O=C(O)CCCCCN1C(=O)/C(=C\c2ccc(-c3ccc(Cl)cc3)o2)SC1=S,-4%,?,/,4%,/,-3%
CCOc1ccc(NC(=O)NCc2cccn2C)cc1,20%,?,/,?,/,?
COc1cccc(/C=N/Nc2ccc([N+](=O)[O-])cc2)c1O,24%,2.4µM*,/,?,/,?
COc1ccc(OCC(=O)N/N=C(\C)c2cc3ccccc3o2)cc1,15%,1.5µM*,-9%,16%,27%,17%
CCOC(=O)c1nn(-c2ccccc2)c(=O)c2c(N)sc(C)c12,-3%,-2%,/,/,/,1%
Clc1cccc(Cl)c1/C=C/c1ccn[nH]1,8%,17µM*,/,11%,/,-21%
Cc1cc(C)cc(N2Cc3ccccc3C2)c1,4%,-4%,1%,13%,4%,0%
CCOC(=O)c1ccc(N/N=C/c2cc(Br)cc([N+](=O)[O-])c2O)cc1,0%,1.2µM*,?,-13%,-69%,-3%
Cc1ccccc1Oc1ccc(Oc2ccccc2C)nn1,?,?,-1%,?,?,4µM*
CCn1c(COc2ccccc2C)nnc1SCC(=O)O,-1%,0%,5%,3%,10%,0%
Cc1nn(-c2ccccc2)c(C)c1/C=N/NC(=O)c1ccccc1NS(=O)(=O)c1cccs1,2%,11µM*,1%,2%,15%,-1%
O=C(N/N=C/c1c[nH]c2ccccc12)c1ccccc1Cl,-2%[1.84 µM],?,/,0%,/,5%
Cc1occc1C(=O)N/N=C/C=C/c1ccc(N(C)C)cc1,2.5µM*,24µM*,/,?,/,4.5µM*
c1ccc(CSc2nnc(-c3cccnc3)o2)cc1,?,?,-2%,?,?,?
CC(=O)O/N=C/c1c(N2CCOCC2)n(C)c2ccccc12,-5%,14%,-7%,-10%,-62%,-9%
CNC(=O)/C(C#N)=C\c1ccc(CNS(=O)(=O)c2ccccc2)o1,6%,0%,-1%,0%,0%,0%
COc1ccc2nc(/N=C/c3c(C)[nH]n(-c4ccc(C)cc4C)c3=O)sc2c1,17%,27µM*,4%,9%,18%,0%
Cc1cccc(NC(=O)c2ccc3nccnc3c2)n1,28%,?,/,?,/,?
COc1cc(/C=C2/C(=O)N(c3ccc(C)c(C)c3)N=C2C)cc([N+](=O)[O-])c1O,3%,17µM*,/,0%,/,-6%
COc1cccc(NC(=O)c2cccc(C(=O)Nc3cccc(OC)c3)n2)c1,-2%,?,/,2%,/,-4%
Cn1cc(/C=C2\SC(=S)N(NC(=O)c3ccccc3)C2=O)c2ccccc21,2%,?,-2%,2%,-1%,8%
Cc1ccc(C(=O)CCC2CCCC2=O)cc1 (centres undefined),?,12µM*,-2%,?,?,4µM*
SMILES,Rab9 prom act,FLuc modulator,Luc counter,ELG1 genotox,SMN2 splice up,NPC1 prom act
O=C(O)C1CC(c2ccccc2)=Nc2ccccc2S1 (centres undefined),?,17µM*,/,?,/,?
O=C(NCCc1c[nH]c2ccccc12)C1CCN(S(=O)(=O)c2ccccc2)CC1,-3%,-1%,/,-2%,/,-1%
CC(=O)Nc1ccc(NC(=O)Nc2ccccc2C)cc1,4%,?,-10%,3%,/,11%
CN(Cc1ccccc1)Cc1c(O)ccc2ccccc12,0%,27µM*,/,-3%,/,-1%
CC1CCc2c(C(=O)NCc3ccco3)csc2C1 (centres undefined),20%,-32%,/,12%,/,17%
O=C(O)c1cc(NC(=O)c2cccc(N3C(=O)c4ccccc4C3=O)c2)cc(C(=O)O)c1,6%,-13%,/,3%,/,-4%
Cc1ccc2nc(-c3ccsc3)c(Nc3ccccc3C)n2c1,/,4%,/,/,20%,/
O=C(Nc1ccccc1F)Nc1ccccc1Br,-17%,17µM*,-6%,?,13%,26%
O=C(Nc1ccc(SC(F)F)cc1)c1cc(-c2cccs2)on1,/,-14%,/,/,/,/
CCOC(=O)CSc1ncnc2c1nnn2-c1ccc(F)cc1,3%,15µM*,0%,6%,-15%,0%
Fc1ccc(F)c(C2=NNC(=NCC3CCCO3)SC2)c1 (centres undefined),2.2µM*,?,-2%,14%,?,?
CCc1ccc(-c2nc(CS(=O)CC(=O)NC3CC3)c(C)o2)cc1 (centres undefined),-3%,?,/,2%,/,-4%
O=C(Nc1cc(Cl)ccc1Cl)c1noc2c1CCCC2,-2%,-9%,/,1%,/,2%
Cc1ccc(-c2cc(C(=O)N3CCN(c4ccccc4O)CC3)c3ccccc3n2)cc1,?,2.4µM*,/,-1%,/,?
O=C(NCCc1ccccc1)Nc1ccc(Cl)cc1,3.2µM*,6.7µM*,2%,?,11µM*,2.5µM*
CCCSC1=C(C#N)C2(CCCCC2)C(C#N)=C(N)N1,-7%,21µM*,0%,-1%,/,-1%
Cc1ccsc1C(=O)NCCc1nnc2ccccn12,2.5µM*,?,/,?,/,?
COc1ccc(OCc2cc(C(=O)N3CCN(C4CCCC4)CC3)no2)c(Cl)c1,?,21µM*,/,?,/,3.2µM*
O=C(CSCc1ccc(Cl)cc1)N1CCOCC1,-4%,?,-2%,10%,15%,11%
COc1ccc(OC(=O)/C=C/c2ccc([N+](=O)[O-])cc2)cc1,-10%[1.84 µM],7%,/,-1%,/,2%
Cc1ccc(NC(=O)c2ccccc2OCC(=O)c2ccccc2)cc1,0%,13µM*,-4%,13%,24%,0%
Cc1cc(C)c2c(N)c(C(=O)N/N=C/c3cccnc3)sc2n1,?,?,/,11%,/,?
Cc1ccc(-n2cc(CNCCc3ncc(C)[nH]3)c(-c3ccc(F)cc3)n2)cc1,-2%,27µM*,-7%,7%,-26%,-3%

# Source: PubChem BioAssay (National Center for Advancing Translational Sciences (NCATS))
